Results filed as inconclusive are left out. A number with no mark means an inactive call. The source made the active and inactive calls. The call rests on the fitted dose curve; in most records, active means well fitted inhibition curve with a large enough effect; inconclusive means small, poorly fitted or top-dose-only effect; inactive means flat fitted curve, though single readings scatter.
target: Calcium and integrin-binding protein 1 (Homo sapiens) (UniProt Q99828); assay: Primary qHTS for Identification of Calcium Integrin Binding Protein 1 (CIB1) Competitor (AID 1508620); conditions: CIB1-GST / FITC-alphaIIb peptide fluorescence polarization; series mostly up to 114 µM; activity change, negative = inhibition: at the top concentration; further: top concentration of the series differs between compounds
Sequence (Q99828 whole entry, looked up): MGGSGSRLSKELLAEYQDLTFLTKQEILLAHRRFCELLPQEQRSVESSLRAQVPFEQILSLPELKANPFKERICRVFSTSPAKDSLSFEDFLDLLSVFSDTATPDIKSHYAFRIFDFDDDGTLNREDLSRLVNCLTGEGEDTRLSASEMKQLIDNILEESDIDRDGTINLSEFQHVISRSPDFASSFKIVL
Method in brief: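 Fluorescence polarization competition: GST-tagged CIB1 (1 uM final) preincubated with compound 15 min at room temperature, then FITC-labelled alphaIIb peptide (100 nM final) added. After 15 min at room temperature, polarization read at Ex 480/Em 540.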
On the % scale 0 is the no-effect control and ±100 the full control effect.

**Q.** With `Cc1ccc(OCCn2c(CCNC(=O)c3cccc(C(F)(F)F)c3)nc3ccccc32)cc1` as the compound, how does the Potency read?
**A.** Its Potency is “inactive”.

**Q.** Which “activity change, negative = inhibition” value does the source give for `O=C(O)c1cccnc1SC1=NS(=O)(=O)c2ccccc21` here?
**A.** Its value is -2.75%.

**Q.** With `O=C1CCCC2=C1C(c1[nH]ncc1Cl)N=C(Nc1nc3cc([S+](=O)([O-])N4CCCC4)ccc3o1)N2` (stereo not given) as the compound, how does the “activity change, negative = inhibition” value read?
**A.** The value was 4.75%.

**Q.** For `Cc1csc(CN(C)c2ncnc3ccc(-c4ccc5c(c4)OCO5)cc23)n1`, which “activity change, negative = inhibition” value is on record?
**A.** Its value is -1.61%.

**Q.** How did the “activity change, negative = inhibition” value turn out when `CCOC(=O)C1CCN(C(=O)C(C)(C)NC(=O)Nc2ccc(Cl)cc2Cl)CC1` was run?
**A.** Its value is 5.36%.

**Q.** Which “activity change, negative = inhibition” value does the source give for `Cc1c(C(=O)NCC2CCCO2)[nH]c2c1C(=O)CC(c1ccco1)C2` (stereo not given) here?
**A.** Its value is -3.97%.

**Q.** For `N#CNC(=O)c1ccc(-n2cccc2/C=C2\NC(=O)N(CC(=O)Nc3cccc(F)c3)C2=O)cc1`, which “activity change, negative = inhibition” value is on record?
**A.** Its value is 6.07%.

**Q.** With `O=C1Cc2cc(S(=O)(=O)N3CCN(c4ccc(O)cc4)CC3)ccc2N1` as the compound, how does the “activity change, negative = inhibition” value read?
**A.** The value was -20.4%.

**Q.** For `Nc1nc(NCc2ccc(-c3ccnc(C(F)(F)F)c3)cc2)c2ccccc2n1`, which “activity change, negative = inhibition” value is on record?
**A.** The value was 26.1%.

**Q.** Which “activity change, negative = inhibition” value does the source give for `Cc1cc(C)nc(NC(=S)N2CCN(Cc3c(F)cccc3Cl)CC2)c1` here?
**A.** The value was -7.31%.

**Q.** How did the “activity change, negative = inhibition” value turn out when `CN1CCN(c2nn3c(=O)c4ccccc4nc3s2)CC1` was run?
**A.** Its value is 0.849%.

**Q.** With `COc1cccc(C(=O)Nc2ccc(-c3nc4ccccc4[nH]3)cc2)c1` as the compound, how does the “activity change, negative = inhibition” value read?
**A.** The value was 3.84%.

**Q.** How did the “activity change, negative = inhibition” value turn out when `Cn1c2cc(B(O)O)sc2c2cnn(Cc3c(F)cccc3Cl)c(=O)c21` was run?
**A.** The value was 3.07%.

**Q.** How did the “activity change, negative = inhibition” value turn out when `Cc1ccc(-c2ccc(CNc3nc(-c4ccccc4C(C)C)nc4ccccc34)cc2)cn1` was run?
**A.** Its value is 3.68%.

**Q.** How did the “activity change, negative = inhibition” value turn out when `N#Cc1ccc(NC(=O)Nc2nnc(-c3ccncc3)s2)c(Cl)c1` was run?
**A.** Its value is 7.97%.

**Q.** `Fc1ccc(-c2nnc(CCCCSc3nnc(-c4cccc5ccccc45)o3)o2)cc1` was tested. Which “activity change, negative = inhibition” value did it give?
**A.** Its value is 3.92%.

**Q.** How did the “activity change, negative = inhibition” value turn out when `N[C@H]1CCN(c2cnc3c(O)ccc(C(=O)O)c3c2)C1` was run?
**A.** The value was -13%.

**Q.** For `Cc1ccnc(NCc2ccc(O)c3ncccc23)c1`, which “activity change, negative = inhibition” value is on record?
**A.** Its value is 11.8%.

**Q.** For `N#Cc1nc(Nc2ccc(Br)cc2)nc(NC2CCCC2)n1`, which “activity change, negative = inhibition” value is on record?
**A.** Its value is 8.95%.

**Q.** How did the “activity change, negative = inhibition” value turn out when `O=C(Nc1ncc([S+](=O)([O-])N2CCOCC2)s1)c1cccc(Br)c1` was run?
**A.** Its value is -7.16%.

**Q.** For `CCCCNC(=O)c1ccc2c(c1)ncn2-c1cccc(C)c1`, which “activity change, negative = inhibition” value is on record?
**A.** The value was 2.37%.

**Q.** How did the “activity change, negative = inhibition” value turn out when `O=C1CCCC2=C1C(c1[nH]ncc1Cl)NC(=NCCc1ccc(O)cc1)N2` (stereo not given) was run?
**A.** The value was -1.63%.

**Q.** How did the “activity change, negative = inhibition” value turn out when `CC(C)c1ccccc1-c1nc2c(c(NCc3ccc(-c4cccnc4)cc3)n1)CCNC2` was run?
**A.** The value was -1.69%.

**Q.** How did the “activity change, negative = inhibition” value turn out when `NC(=O)C1CCN(c2nc(-c3ccccc3)cs2)CC1` was run?
**A.** The value was 1.84%.

**Q.** `CC1(C)CC2CC(C)(CN2S(=O)(=O)c2ccc(C(=O)Nc3cccc(S(=O)(=O)N4CCOCC4)c3)cc2)C1` (stereo not given) was tested. Which “activity change, negative = inhibition” value did it give?
**A.** Its value is 8.98%.

**Q.** For `COc1ccc(C(CC(=O)N2CC(C)CC(C)C2)c2c(O)cc(OC)cc2OC)cc1` (stereo not given), which “activity change, negative = inhibition” value is on record?
**A.** The value was 4.16% [at 228 µM].

**Q.** For `Cc1cc(N[S+](=O)([O-])c2ccc(NC(=O)Cc3cccc(Cl)c3Cl)cc2)no1`, which “activity change, negative = inhibition” value is on record?
**A.** Its value is -15.2%.

**Q.** How did the “activity change, negative = inhibition” value turn out when `Cc1cnc(-c2ccccc2C(C)C)nc1NCc1ccc(-c2cccnc2)cc1` was run?
**A.** Its value is 10.1%.

**Q.** Which “activity change, negative = inhibition” value does the source give for `O=C(OCC#CCSc1nnc(-c2cccc3ccccc23)s1)c1cccs1` here?
**A.** Its value is -10.7%.

**Q.** For `CC1=C(C(=O)Nc2ccccc2)C(c2ccccc2Cl)N=C(Nc2nc3ccccc3o2)N1` (stereo not given), which “activity change, negative = inhibition” value is on record?
**A.** The value was 6.99%.

**Q.** For `O=S1(=O)N=C(OCc2ccccc2)c2ccccc21`, which “activity change, negative = inhibition” value is on record?
**A.** The value was -4.07%.

**Q.** Which “activity change, negative = inhibition” value does the source give for `Cc1ccc(-c2ccc(=O)n(CC(=O)NCc3ncc[nH]3)n2)cc1` here?
**A.** Its value is -0.465%.

**Q.** For `Cc1cc(-c2nnc3n2CCCC3)c(C)n1-c1ccccc1`, which “activity change, negative = inhibition” value is on record?
**A.** The value was 0.923%.

**Q.** `O=C(Nc1cccc([S+](=O)([O-])Nc2ccccc2F)c1)c1ccccc1` was tested. Which “activity change, negative = inhibition” value did it give?
**A.** The value was 1.8%.

**Q.** For `Cc1nc(C)c(-c2ccc3ncnc(NCCc4cnc[nH]4)c3c2)s1`, which “activity change, negative = inhibition” value is on record?
**A.** Its value is 3.06%.

**Q.** `CCc1ccc(NC(=O)c2[nH]c(C)c(C(C)=O)c2C)cc1S(=O)(=O)Nc1ccc(C#N)cc1` was tested. Which “activity change, negative = inhibition” value did it give?
**A.** The value was -7%.

**Q.** `Cc1cc(C)n2ncc(C(=O)Nc3cccc(C(F)(F)F)c3)c2n1` was tested. Which “activity change, negative = inhibition” value did it give?
**A.** Its value is -1.6%.

**Q.** For `Cc1c(P(=S)(c2ccccc2)c2ccccc2)c2ccccc2n1CCc1ccccc1`, which “activity change, negative = inhibition” value is on record?
**A.** Its value is 2.03%.

**Q.** With `CCOC(=O)CCCC(=O)Nc1ncnc2c1C(c1ccccc1)c1c(ccc3ccccc13)O2` (stereo not given) as the compound, how does the “activity change, negative = inhibition” value read?
**A.** The value was 7.37%.

**Q.** Which Potency does the source give for `CCOC(=O)c1[nH]c2c(c1C)C(=O)CC(c1ccco1)C2` (stereo not given) here?
**A.** The Potency was “inactive”.
